PABP FP inh: PABP-poly(A) binding inhibition; inhibition, % at 35 µM; PABP-poly(A) RNA binding, fluorescence polarization; P11940; 290,000 compounds, 1% hits;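 also: calls also rest on retests at 20 µM and on dose response follow-up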
Target sequence (P11940 whole entry, looked up): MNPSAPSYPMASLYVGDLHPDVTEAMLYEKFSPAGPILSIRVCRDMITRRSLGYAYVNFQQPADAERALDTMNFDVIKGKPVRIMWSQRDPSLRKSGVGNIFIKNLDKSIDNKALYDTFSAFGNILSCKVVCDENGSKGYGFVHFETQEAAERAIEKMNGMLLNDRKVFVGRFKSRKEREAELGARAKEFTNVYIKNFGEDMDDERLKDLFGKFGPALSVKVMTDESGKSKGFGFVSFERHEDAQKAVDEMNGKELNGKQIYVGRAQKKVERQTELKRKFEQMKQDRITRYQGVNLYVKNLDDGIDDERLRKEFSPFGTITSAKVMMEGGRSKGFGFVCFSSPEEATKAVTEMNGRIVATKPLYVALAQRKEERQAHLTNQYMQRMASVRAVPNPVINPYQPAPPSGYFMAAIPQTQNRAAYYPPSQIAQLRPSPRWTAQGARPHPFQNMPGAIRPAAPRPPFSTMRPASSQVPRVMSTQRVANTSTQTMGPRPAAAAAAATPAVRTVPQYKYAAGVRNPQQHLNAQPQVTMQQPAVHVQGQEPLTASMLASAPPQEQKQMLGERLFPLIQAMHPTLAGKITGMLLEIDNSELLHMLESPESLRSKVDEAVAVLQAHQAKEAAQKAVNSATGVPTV
CRFBP-R2 block: CRF-BP/CRF-R2 complex antagonism; HEK293 CRF-R2/CRF-BP, CRF-induced calcium fluorescence; inhibition, % at 11.8 µM; 350,000 compounds, 0.59% hits; AID 588475;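 active = inhibition of the ligand-induced calcium signal above about 50% at the single tested concentration, limit read from the data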
eIF4H inh: inhibitors of RNA binding by human eIF4H; Q15056; eIF4H fluorescence polarization binding assay; inhibition, % at 35 µM; 290,000 compounds, 0.94% hits; AID 2012;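 also: calls also rest on retests at 20 µM and on dose response follow-up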
PHOSPHO1 block: PHOSPHO1 (human) inhibition; Q8TCT1; recombinant PHOSPHO1, absorbance phosphatase assay; inhibition, % at 13.3 µM; 290,000 compounds, 1.1% hits; in the data active = inhibition above about 60%
PABP1 MLLE inh: inhibitors of microRNA-mediated deadenylation, human PABP1 MLLE binding. P11940. GST-MLLE / FITC-PAM2 fluorescence polarization. inhibition, % at 20 µM. 360,000 compounds, 0.36% hits. AID 588489; in the data active = inhibition above about 35%, passing the limit was not always enough;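 also: plate controls were DMSO wells with GST-MLLE for no effect and wells lacking GST-MLLE protein for full effect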
Numbers without * were called inactive. Sampled rows, rich in hits. Any-hit rate of the full collection: about 2.6%. Unless noted, no rule for the calls is given here.

`Cc1ccc(S(=O)(=O)N2[C@H](C(C)C)[C@H]3[C@H]4C(=O)N(c5ccccc5)C(=O)[C@H]4CC(=O)[C@H]3[C@@H]2c2ccccc2)cc1` gave PABP1 MLLE inh 6.
`CC1(C)CCC(=O)N2CC[C@H]3c4cc5ccccc5nc4C[C@@H]1[C@H]32` gave CRFBP-R2 block 18 and PABP1 MLLE inh 11.
CC(O)(c1ccccc1)c1nc(-c2ccncc2)cs1 (stereo not drawn) was read as PABP1 MLLE inh 5.
For CC(C)CN1CCN(CCCOC(=O)Nc2cccc3ccccc23)CC1C (stereo not drawn) the results were CRFBP-R2 block -6 and PABP1 MLLE inh 13.
Cc1cc(Cl)ccc1NC(=S)NC(C)(C)C was read as PABP FP inh 32, CRFBP-R2 block -6, eIF4H inh -2, PHOSPHO1 block 4 and PABP1 MLLE inh 40*.
CCN1C(=O)[C@H]2[C@@H](c3ccc(OC)cc3)N[C@]3(CCCN(Cc4ccc(Br)cc4)C3=O)[C@H]2C1=O was read as CRFBP-R2 block -1 and PABP1 MLLE inh -7.
For OC(c1ccc2c(c1)OCO2)c1ncc(-c2cccc(C(F)(F)F)c2)[nH]1 (stereo not drawn) the results were PABP1 MLLE inh -14.
Screening S=c1[nH]nc(-c2ccco2)n1/N=C/C=C/c1ccccc1 returned PABP FP inh 1, CRFBP-R2 block 6, eIF4H inh -7, PHOSPHO1 block 63* and PABP1 MLLE inh -20.
O=C(NC1CC1)c1nc(Cn2cc([N+](=O)[O-])cn2)no1 was read as PABP FP inh 24, CRFBP-R2 block 0, eIF4H inh -3, PHOSPHO1 block 37 and PABP1 MLLE inh 13.
CCN(CC)C(=O)C1=C(C)N(CCCOC)C(=O)C(CC(=O)NCCc2ccccn2)C1 (stereo not drawn) was read as CRFBP-R2 block 2 and PABP1 MLLE inh 1.
For O=C([C@H]1O[C@@H](n2ccc(=O)[nH]c2=O)[C@H](O)[C@@H]1O)N(CCC1=CCCCC1)CC1CC1 the results were PABP1 MLLE inh -4.
`C=CCSc1nnc(N2C(=O)C(O)=C(C(=O)c3ccco3)C2c2ccccc2F)s1` (stereo not drawn) gave PABP FP inh 28, CRFBP-R2 block 31, eIF4H inh 26, PHOSPHO1 block 7 and PABP1 MLLE inh 14.
`Cc1cc(C)cc(CC(=O)N2CCC2(C)C(=O)NS(=O)(=O)c2cccc(F)c2)c1` (stereo not drawn) gave PABP1 MLLE inh 4.
COc1cc2c(cc1OC)C(c1ccccc1C(F)(F)F)CC(=O)N2 (stereo not drawn) was read as PABP FP inh -3, CRFBP-R2 block -11, eIF4H inh -7, PHOSPHO1 block 8 and PABP1 MLLE inh -5.
For O=c1c2c(nc3c(-c4cccc(Br)c4)c[nH]n13)CCCC2 the results were PABP FP inh -7, CRFBP-R2 block 4, eIF4H inh -12, PHOSPHO1 block 62* and PABP1 MLLE inh -22.
Screening Oc1ccc(/C=N/Nc2cc(N3CCCC3)nc(N3CCCC3)n2)cc1 returned PABP FP inh inconclusive, CRFBP-R2 block 1, eIF4H inh 51, PHOSPHO1 block -50 and PABP1 MLLE inh 70*.
For CC1(C)CCCN(C(=O)c2coc(=O)c(Br)c2)C1 the results were PABP FP inh 57*, CRFBP-R2 block 17, eIF4H inh 89*, PHOSPHO1 block 18 and PABP1 MLLE inh 6.
`Cc1cnc(CN2CCc3c([nH]c4ccccc34)C2CC(C)C)[nH]1` (stereo not drawn) gave PABP FP inh 63*, CRFBP-R2 block -63, eIF4H inh 20, PHOSPHO1 block 23 and PABP1 MLLE inh -38.
Screening CCOc1ccc(Cl)cc1-c1cc(C(=O)NCc2ccccc2OC)[nH]n1 returned PABP1 MLLE inh 1.
`Fc1ccc2c(c1)c1n[nH]c(=S)nc1n2CCc1ccccc1` gave PABP FP inh 5, CRFBP-R2 block 3, eIF4H inh -10, PHOSPHO1 block -8 and PABP1 MLLE inh 40*.
`c1cc(CNc2ccc3c(c2)OCO3)ccn1` gave PABP FP inh 37, CRFBP-R2 block 11, eIF4H inh 21, PHOSPHO1 block -10 and PABP1 MLLE inh 80*.
For Clc1ccc(NCc2cccnc2)cc1 the results were PABP FP inh -2, CRFBP-R2 block 2, eIF4H inh -4, PHOSPHO1 block 10 and PABP1 MLLE inh -17.
Screening COc1ccc(OC)c(NC(=O)C2(C)CCN2Cc2ccsc2)c1 (stereo not drawn) returned PABP1 MLLE inh 7.
O=C(O)c1ccccc1NS(=O)(=O)c1ccc2c(c1)OCCO2 was read as PABP FP inh 3, CRFBP-R2 block 57*, eIF4H inh -3, PHOSPHO1 block 4 and PABP1 MLLE inh 0.
For COc1cc(S(=O)(=O)N2CCOCC2)ccc1NC(=O)CSc1nnc(N)s1 the results were PABP FP inh -5, CRFBP-R2 block 19, eIF4H inh 2, PHOSPHO1 block 65* and PABP1 MLLE inh 24.
COc1ccc(C(=O)c2c(C(F)(F)F)oc3c2C(=O)c2ccccc2C3=O)cc1OC was read as PABP FP inh 9, CRFBP-R2 block 7, eIF4H inh -7, PHOSPHO1 block 82* and PABP1 MLLE inh 8.
For CN(c1ccccc1)S(=O)(=O)c1cccc(NC(=O)Cn2cnc3c2c(=O)n(C)c(=O)n3C)c1 the results were PABP FP inh 8, CRFBP-R2 block -20, eIF4H inh -14, PHOSPHO1 block -4 and PABP1 MLLE inh -6.
`CCOc1ccc(-c2n[nH]c(=S)n2Cc2ccccc2)cc1` gave PABP FP inh -7, CRFBP-R2 block -12, eIF4H inh 2, PHOSPHO1 block -92 and PABP1 MLLE inh -7.
`CCN(CC)c1ccc(NC(=O)COC(=O)CCC(=O)c2ccc(F)cc2)cc1` gave PABP FP inh -5, CRFBP-R2 block 7, eIF4H inh -12, PHOSPHO1 block 85* and PABP1 MLLE inh -6.
`Cc1cccc(-n2c(SCC(=O)N3CC(=O)Nc4ccccc43)nc3ccccc3c2=O)c1C` gave PABP FP inh -22, CRFBP-R2 block 55*, eIF4H inh -18, PHOSPHO1 block 2 and PABP1 MLLE inh -20.
For O=C(NCC1CCCO1)c1onc(CSc2cccc3ccccc23)c1C(=O)O (stereo not drawn) the results were PABP FP inh 4, CRFBP-R2 block 50*, eIF4H inh -14, PHOSPHO1 block -79 and PABP1 MLLE inh 9.
CCOc1ccccc1/C=C(/NC(=O)c1ccccc1)C(=O)NC(C)c1ccccc1 (stereo not drawn) was read as PABP FP inh 1, CRFBP-R2 block 113*, eIF4H inh 6, PHOSPHO1 block -2 and PABP1 MLLE inh -11.
Screening CCOC(=O)c1ccc[n+](CC(=O)c2ccccc2)c1 returned PABP FP inh 14*, CRFBP-R2 block 9, eIF4H inh 59*, PHOSPHO1 block -24 and PABP1 MLLE inh 0.
For CC(=O)Nc1sc(N/N=C/c2ccccc2)nc1-c1ccc(C)cc1 the results were PABP FP inh -7, CRFBP-R2 block 6, eIF4H inh -9, PHOSPHO1 block 16 and PABP1 MLLE inh -57.

Screening data (PubChem)
